Measurements as given in the supplement of paper PMC10338343.
± gives the standard deviation. The full ranking holds about 5,500 sequences; the median of “pre-steady-state target cleavage rate” is about 0.1, and the highest 2% start at about 0.64. For the sample, the highest values were picked, then their nearest neighbours and some sequences at random.

These sequences were tested on MIWI (PIWIL1) piRISC loaded with piRNA #2 (30 nt) (assay: pre-steady-state target cleavage rate (min^-1); MIWI and MILI are mouse PIWI proteins and EfPiwi is from a freshwater sponge; tags in brackets are library labels; higher = faster piRNA-guided slicing of the target). Details: guide: piRNA #2 5'p-UUAGGUAACCCAGUAGAUCCAGAGGAAUUC; auxiliary factor: 500 nM mouse GTSF1.
Method: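 Cleave-'n-Seq: a library of target RNAs (target site embedded in constant flanks, ACAGCATTCCGCGTTAGTGATATCCG... 5' flank; DNA-blocked outside the site) at 0.1 nM was incubated with 1 nM active mouse MILI or MIWI piRISC (synthetic 5'-monophosphorylated piRNA guide) with or without 500 nM mouse GTSF1 at 33 °C for 1 min to 16 h. Uncleaved targets were sequenced and normalised to non-target controls, and the pooled three trials were fitted to a burst-and-steady-state model to give the pre-steady-state cleavage rate (min^-1; k3 is constrained to at most 1e-4). Sequence is the target site only; target names encode pairing extent (gX:gY) and contiguous / 1-mismatch / 2-mismatch / bulge geometry. Fits with R² ≤ 0 are excluded.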

Sequence	pre-steady-state target cleavage rate
CUAUUCCAUCUGGAUCUACUGGGUUACCUAA	0.537 ± 0.053
CAAUUCCUCUUGGAUCUACUGGGUUACCUAA	0.358 ± 0.046
CUUUUUCCUCUGGAUCUACUGGGUUACCUAA	0.308 ± 0.046
CUUUACCUCUCGAUCUACUGGGUUACCUAA	0.47 ± 0.033
CUUAAGCUCUGGAUCUACUGGGUUACCUAG [g2:g24:cont:t1G]	0.0755 ± 0.013
CAAUUCCUCAGGAUCUACUGGGUAACCUAA	0.336 ± 0.056
CUAUUCCUCUGGAUCUACUGUGUUACCUAA	0.696 ± 0.073
GAAUUCCUCUGGAAGUACUGGGUUACCUAA	0.511 ± 0.047
CUUAACCUCUCGAUCUACUGCGUUACCUAA	0.614 ± 0.057
CUUUUCCUCUCGAUCUACUGGGUUUCCUAA	0.509 ± 0.058
CAAUUCCUCUGGAUCUACUGCGUUACCUAA	0.593 ± 0.069
CAAUUCCUCACCAUCUACUGGGUUACCUAA	0.573 ± 0.069
CUAUUCCUCUCGAUCUACUGCGUUACCUAA	0.948 ± 0.092
CUAAACCUCUGGAUCUACUGGGUUACCUAA	0.266 ± 0.04
GAAUUCCUCUGGAUCUAGUGGGUUUCCUAA	0.108 ± 0.019
GAAUUCCUCUGGAUCUACUGGCUAACCUAA	0.0225 ± 0.0083
CUAUUCCACUGGAUCUACUGGGUUACCUAA	0.588 ± 0.061
CUUAUCCUCUGGAUCAUCUGGGUUACCUAA	0.246 ± 0.028
CUAUUACCUCUGGAUCUACUGGGUUACCUAA	0.227 ± 0.041
CUUUUCCACUGGAUCUACAGGGUUACCUAA	0.248 ± 0.016
GAAUACCUCUGGAUGUACUGGGUUACCUAA	0.251 ± 0.044
GAAUUCCUCUGGAUCUACUGGGUUAGCCUAA	0.299 ± 0.036
CUAUUCCUCUGGAUCUACUGCGUUACCUAA	0.521 ± 0.065
CUAUUCCUCGGAUCUACUGGGUUACCUAA	0.447 ± 0.083

Sequence	pre-steady-state target cleavage rate
GAAUACCUCUGGAUCUACUGGGUUACGUAA	0.609 ± 0.038
CUUUUCCUCUCGUUCUACUGGGUUACCUAA	0.519 ± 0.041
CAAUUCCUCUGGAUCUACUGGGUUACCUGAA	0.438 ± 0.14
CUAUUCCUCUGGAUGUACUGGGUUACCUUA	0.403 ± 0.043
CUUAUCCUCUCGAUCAACUGGGUUACCUAA	0.508 ± 0.033
CUUAAGGACGGAUCUACUGGGUUACCUAA	0.0543 ± 0.039
CUUAACCUCUCGAUGUACUGGGUUACCUAA	0.421 ± 0.029
GAAUUCCUCUGGAUCUACUGGGUUACCUGAA	0.735 ± 0.26
CAAUUCCUCUGGUUCUACUGGGUUACCUAA	0.868 ± 0.05
CAAUUCCUCUGGAUCUACUGGGUUACAUAA	0.739 ± 0.053
CGAUUCCUCUGGAUCUACUGGGUUACCUAA	0.329 ± 0.048
CUAUUCCACUCGAUCUACUGGGUUACCUAA	0.703 ± 0.037
GAAUUCCUCUCGGAUCUACUGGGUUACCUAA	0.442 ± 0.048
CUUAUCCUCUGGAUCUACUGGGUUAACUAA	0.407 ± 0.071
GAAUUCCUCAGGAUCUACUGCGUUACCUAA	0.518 ± 0.048
CUUAACCUCUGGAUCUACUGGGUUACUAA	0.116 ± 0.018
CUUAUCCUCUGGAUCUACUGGUUACCUAA	0.0947 ± 0.024
CUAUUCCUCUGCAUCUUCUGGGUUACCUAA	0.316 ± 0.028
CUUUUCCUCUGGAUCUACUGGGUUACAUAA	0.738 ± 0.042
CUUUUCCUCUCCAUCUACUGGGUUACCUAA	0.554 ± 0.044
CUUAUCCUCUGGAUCUACUGGGUUACGUAA	0.684 ± 0.049
GAAUUCCUCUGAGAUCUACUGGGUUACCUAA	0.381 ± 0.046
CAAUUGCUCUGGAUCUACUGGGUUACCUUA	0.212 ± 0.048
CUAUACCUCAGGAUCUACUGGGUUACCUAA	0.465 ± 0.051
